Inconclusive results are not listed. Calls of active or inactive are those of the source. The call rests on the fitted dose curve.
Experiment: Primary qHTS to identify inhibitors of SARS-CoV-2 cell entry (AID 1645846); further: nearly all actives have a fitted effect of over 45% in size
Conditions: SARS-CoV-2 pseudovirus cell entry assay, luminescence; activity change, negative = inhibition: at 57.1 µM (top of the series) unless noted
How it was run: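 Data are normalized to wells receiving SARS-CoV-2-S pseudoparticles and those given bald particles. Entry signal was luciferase luminescence in stable hACE2 Expi293F cells, 48 hr post-infection, after 1 hr compound pretreatment.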
Potency means the concentration at half of the fitted maximal effect.

Row | Structure (SMILES) | Potency | activity change, negative = inhibition [%] | outcome
1 | CCCc1cc(C(=O)N[C@H](Cc2ccc(-c3cccc(OC(F)(F)F)c3)nc2)C(=O)N[C@@H]2CCNC2)sc1C | 31.6 µM (active) | – | –
2 | NS(=O)(=O)OC[C@@H]1C[C@@H](n2ccc3c(N[C@H]4CCc5ccccc54)ncnc32)C[C@@H]1O | – | -87.9 | –
3 | Cc1[nH]c2ccccc2c1CCNCc1ccc(/C=C/C(=O)NO)cc1 | – | – | inactive
4 | CCOC(=O)CCNc1cc(N2CCc3ccccc3CC2)nc(-c2ccccn2)n1 | – | -97.3 | –
5 | O=C(NO)c1cnc(N2C[C@H]3C[C@@H]2CN3c2cc(C(F)(F)F)ccn2)nc1 | – | – | inactive
6 | CNC(=O)CCc1cc(-c2ccc(-c3ccc(C(F)(F)F)cc3)cc2)n(-c2ccc(N3CCNCC3)cc2)n1 | – | -95.7 | –
7 | COc1cc(N2CCN(C(C)=O)CC2)ccc1Nc1ncc(Cl)c(Nc2ccc(N3CCN(C(C)=O)CC3)cc2OC)n1 | – | -12.2 | –
8 | COc1ccc(S(=O)(=O)Nc2cc(-c3csc(C#N)c3)ccc2C)cc1 | – | -92 | –
9 | CC[C@@H](C)Nc1cc(C(=O)NC2CC3CCC(C2)N3c2ccc(C(=O)C3CC3)cn2)c(C)cc1C(N)=O (stereo not given in full) | 1 µM (active) | – | –
10 | CC1(C(=O)O)CCC2(C)CCC3(C)C(=CC(=O)C4C5(C)CCC(OC6OC(C(=O)O)C(O)C(O)C6OC6OC(C(=O)O)C(O)C(O)C6O)C(C)(C)C5CCC43C)C2C1 (stereo not given) | – | – | inactive
11 | Cc1c(NC(=O)c2cc(C(N)=O)nc3cc(F)ccc23)c(C(F)(F)F)nn1Cc1ccc(C(C)(C)C)cc1 | – | -95.1 | –
12 | CCc1c(C(=O)NNC(=O)[C@@H](O)c2cc(F)cc(F)c2)ccc(O)c1C | – | -19.8 | –
13 | O=C(NO)c1cnc(NC2(c3ccccc3)CC2)nc1 | – | – | inactive
14 | O=C(O)C[C@H]1CCc2c1[nH]c1ccc(OCc3ccc(C4CCCC4)c(C(F)(F)F)c3)cc21 | – | -95.5 | –
15 | C=CC(=O)Nc1cc(N2CCN(CC)CC2)ccc1Nc1cc(N(C)C(=O)Nc2c(Cl)c(OC)cc(OC)c2Cl)ncn1 | – | -6.15 | –
16 | CCNCCc1ccc(CN(CC)c2cc(OC)ccc2[C@@H]2CCc3cc(O)ccc3C2)cc1 | 31.6 µM (active) | – | –
17 | CNC(=O)c1ccc(Nc2ncc(C(F)(F)F)c(NCc3nccnc3N(C)S(C)(=O)=O)n2)cc1 | 0.891 µM (active) | – | –
18 | CN(C)C/C=C/C(=O)Nc1cccc(C(=O)Nc2cccc(Nc3ncc(Cl)c(-c4c[nH]c5ccccc45)n3)c2)c1 | 3.16 µM (active) | – | –
19 | C[C@H](NC(=O)[C@H]1NCC[C@@H]1O)c1ccc(-c2noc(CCC3CCCC3)n2)cc1 | – | -92.1 | –
20 | C=CC(=O)Nc1cccc(Nc2nc(Nc3ccc(Oc4ccnc(C(=O)NC)c4)cc3)ncc2F)c1 | 22.4 µM (active) | – | –

Row | Structure (SMILES) | Potency | activity change, negative = inhibition [%] | outcome
21 | COc1cc(C(=O)NC2CCN(C)CC2)c(F)cc1Nc1ncc2c(n1)N(C1CCCC1)CC(F)(F)C(=O)N2C | – | -99.3 | –
22 | O=C(NO)c1cnc(NC2(c3cccc(F)c3)CCCCC2)nc1 | 28.2 µM (active) | – | –
23 | COc1cc2c(NC3CCN(CC4CCCCC4)CC3)nc(N3CCCN(C(C)C)CC3)nc2cc1OCCCN1CCCCC1 | 3.16 µM (active) | – | –
24 | O=C(NCc1ccc(S(=O)(=O)c2cccc(C(F)(F)F)c2)cc1)c1cnc2[nH]ncc2c1 | – | -97.3 | –
25 | Cc1ccc([N+](=O)[O-])cc1S(=O)(=O)N(C)/N=C/c1cnc2ccc(Br)cn12 | – | -94.8 | –
26 | Cc1cc2c(F)c(Oc3ncnn4cc(OCC(C)OC(=O)C(C)N)c(C)c34)ccc2[nH]1 (stereo not given) | 11.2 µM (active) | – | –
27 | CC1(C)C(N(O)C(=O)Nc2ccc(Cl)cc2)N(c2ccc(Cl)cc2)C(=O)N1CC(=O)N/N=C/C=C/c1ccc([N+](=O)[O-])o1 (stereo not given) | 17.8 µM (active) | – | –
28 | Cc1c(CN2CCC(Nc3ncnc4sc(CC(F)(F)F)cc34)CC2)ccc2c1cc(C#N)n2Cc1cn[nH]c1 | 8.91 µM (active) | – | –
29 | CC(C)Oc1ccc(-c2nc(-c3cccc4c3CC[C@@H]4NCCO)no2)cc1C#N | – | – | inactive
30 | CN[C@@H]1[C@@H](O)[C@@H](O[C@@H]2[C@@H](O)[C@H](O[C@H]3O[C@H](CN)[C@@H](O)[C@H](O)[C@H]3O)[C@@H](N)C[C@H]2NC(=O)C(O)CN)OC[C@]1(C)O (stereo not given in full) | – | – | inactive
31 | CC[C@H](C)[C@@H]([C@@H](CC(=O)N1CCC[C@H]1[C@H](OC)[C@@H](C)C(=O)N[C@@H](Cc1ccccc1)c1nccs1)OC)N(C)C(=O)[C@@H](NC(=O)[C@H](C(C)C)N(C)C)C(C)C | – | -79.3 | –
32 | COc1cc2c(cc1OCCCN1CCCC1)N=C(N)C21CCC1 | – | -8.97 | –
33 | O=C(Nc1ccccc1)Nc1ccc(-c2ccc(C(=O)[C@@H]3CCC[C@H]3C(=O)O)cc2)cc1 | – | -45.3 | –
34 | NC(=O)c1ccc2nc(-c3ccc(C4(N)CCC4)cc3)c(-c3ccccc3)n2n1 | 25.1 µM (active) | – | –
35 | COc1cc(OCc2cccc(-c3ccccc3)c2C)cc(OC)c1CN1CCCC[C@H]1C(=O)O | – | -88.4 | –
36 | COC1=C(OC)C(=O)C(C/C=C(\C)CC/C=C(\C)CC/C=C(\C)CC/C=C(/C)CC/C=C(\C)CC/C=C(\C)CC/C=C(\C)CC/C=C(\C)CC/C=C(\C)CCC=C(C)C)=C(C)C1=O | – | -14.5 | –
37 | COc1cc2c(Oc3ccc4[nH]c(C)cc4c3F)ccnc2cc1OCC1(N)CC1 | 11.2 µM (active) | – | –
38 | CN(C)C/C=C/C(=O)Nc1ccc(C(=O)Nc2cccc(Nc3ncc(Cl)c(-c4c[nH]c5ccccc45)n3)c2)cc1 | 1 µM (active) | – | –
39 | C[C@@H](Oc1ccc2[nH]nc(/C=C/c3cnn(CCO)c3)c2c1)c1c(Cl)cncc1Cl | – | -97.5 | –
40 | Nc1nc(N)c2nc(-c3cccc(Cl)c3)c(N)nc2n1 | – | 1.13 | –
